Measured values published in PubChem BioAssay (NCI).
About 83,000 compounds went through this panel and 20% of them were active in at least one assay; those are over-represented in the sample as a whole.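 Growth was measured after 48 h exposure to one concentration of compound in 96-well plates. Values under 10 count as active.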 Unmarked numbers belong to inactive results. Active and inactive are the calls of the source.

tested on: CCRF-CEM leukemia; experiment: NCI-60 one-dose screen, 48 h (100 = growth as untreated, 0 = no growth, -100 = all killed); conditions: 10 µM unless noted
Method: Growth inhibition of the CCRF-CEM human tumor cell line is measured as a screen for anti-cancer activity. Cells are grown in 96 well plates and exposed to the test compound for 48 hours. Compounds are tested at a single concentration, which is 10^-5 M for most compounds. The reported endpoint is percent growth (GI% or GIPRCNT), where numbers from 0 - 100% represent growth inhibition, and numbers from -100% - 0 represent cell death. For example, a value of 40 represents 60% growth inhibition. A value of 0 means no net growth occurred over the course of the experiment. A value of -40 indicates 40% of cells at the beginning of the experiment died by the end of the experiment. A value of -100 means all cells are dead at the end of the experiment.
NCI-60 Human Tumor Cell Lines Screen was performed using the standard one-dose NCI protocol, which is described in more detail at https://dtp.cancer.gov/discovery_development/nci-60/default.htm.
Compounds with GIPRCNT values below 10 were considered active. Activity score was based on GIPRCNT using the following formula: […]
Score is 0 for GIPRCNT values of 100 or above, 50 for GIPRCNT values of 0, and 100 for GIPRCNT values of -100.

Row | SMILES | growth
1 | COc1cc(/C=N/n2cnc3oc(-c4ccccc4)cc3c2=N)cc(CN2CCN(C)CC2)c1O | 66.9%
2 | CC(=O)Nc1ccc(NC(=O)Nc2cccc(-c3nc(-c4ccc(NC(=O)c5cccnc5)cc4Cl)no3)c2)cc1C(F)(F)F | -14.5% (active)
3 | CC(C)N=C(N/C(N)=N/c1nc2ccccc2s1)NC(C)C | 52.9%
4 | O=C(CCCCCCN1CC(=O)N2[C@@H](c3ccccc3)c3[nH]c4ccccc4c3C[C@H]2C1=O)NO | 24.5%
5 | C#C[C@]1(O)CC[C@H]2[C@@H]3CC=C4c5sc(-c6cccc(F)c6)nc5CC[C@]4(C)[C@H]3CC[C@@]21C | 75.1%
6 | Cc1ccc(Cc2cnc(NC(=O)/C(C#N)=C/c3ccc(-c4ccc(Cl)cc4)o3)s2)cc1 | 98.4%
7 | CN1CCN(Cc2ccc(NC(=O)c3cncc(C#Cc4[nH]nc5ncncc45)c3)cc2C(F)(F)F)CC1 | 51%
8 | C=C(C)[C@@H]1CC[C@]2(C(=O)ON)CC[C@]3(C)[C@H](CC[C@@H]4[C@@]5(C)C/C(=C/c6ccc(Br)cc6)C(=O)C(C)(C)[C@@H]5CC[C@]43C)[C@@H]12 | 67.8%
9 | COc1ccc(NC(=O)Cn2cc(CN3C(=O)c4ccc([N+](=O)[O-])cc4C3=O)nn2)cc1 | 109%
10 | Nc1cc(F)ccc1NC(=O)c1ccc(NC(=O)C/C=C/c2cccnc2)cn1 | 15.1%
11 | COc1ccc(OC)c(NC2=C(Cl)C(=O)C(C)=C(C)C2=O)c1 | 12.9%
12 | COc1ccc(Cn2cc3c(c2-c2ccccc2)CCCc2cnoc2-3)cc1[N+](=O)[O-] | 52.6%
13 | CC1(C)CC[C@]2(C(=O)O)CC[C@]3(C)C(=CCC4[C@@]5(C)C[C@@H](O)[C@@H]6OC(c7cccc([N+](=O)[O-])c7)OC[C@@]6(C)C5CC[C@]43C)C2C1 (stereo not given in full) | 44.4%
14 | CN1CCN(c2ccc(C(=O)Nc3cccc(-c4cn(-c5ccc(S(N)(=O)=O)cc5)nn4)c3)cc2C(F)(F)F)CC1 | 70.8%
15 | CCOC(=O)CC(=O)CSC1=NC2C(NN1)N(C)C(=O)N2C (stereo not given) | 38.8%
16 | CC(C)Sc1nc(NC2CC2)c(C#N)c(-c2ccccc2)n1 | 85.1%
17 | Cn1cc(-c2nn3cc(-c4cccnc4)nc3s2)c2cc(F)ccc21 | 89.2%
18 | Fc1ccc(-c2cc3nc(C(Cl)Cl)nc(-c4cccs4)n3n2)cc1 | 86%
19 | N/C(=N\c1nc2ccc([N+](=O)[O-])cc2s1)C(Cl)(Cl)Cl | 77.4%
20 | CCOC(=O)c1c(NCC(=O)Nc2ccc(Br)cc2)sc2c1CCCC2 | 18.2%

Row | SMILES | growth
21 | COc1ccc(S(=O)(=O)NCCCNc2nccc(-n3cnc4ccccc43)n2)cc1 | 91.4%
22 | O=S(=O)(Nc1ccc2c(c1)OC(F)(F)O2)c1ccc(-c2cnc(C3CC3)o2)cc1 | 24.1%
23 | CC(=O)Nc1ccc(NC(=O)Nc2cccc(-c3nc(-c4ccc(NC(=O)c5cccs5)cc4Cl)no3)c2)cc1C(F)(F)F | 6.64% (active)
24 | Cc1cn(-c2cc(NC(=O)c3cncc(C#Cc4cnc5ccc(OCCCS(C)(=O)=O)nn45)c3)cc(C(F)(F)F)c2)cn1 | 6.72% (active)
25 | Cc1[nH]nc2ccc(-c3nc4cnc(N5CCN(C)CC5)cn4c3Nc3ccc(F)cc3Br)cc12 | 3.21% (active)
26 | COc1ccc(-c2nc3cc(Cl)c(Cl)cc3n2CC(=O)N=Nc2c(O)[nH]c3ccc(Cl)cc23)cc1 | 37.4%
27 | CC1(C)CC[C@]2(C(=O)N3CCCNCC3)CC[C@]3(C)C(=CC[C@@H]4[C@@]5(C)CCC(=O)C(C)(C)[C@@H]5CC[C@]43C)[C@H]2C1 | 90.6%
28 | CCn1c2ccc(/C=N/OCCCN(C)C)cc2c2cc(/C=N/OCCCN(C)C)ccc21 | 9.36% (active)
29 | COc1cc2oc(-c3cccc(NC(=O)c4cc(NC(=O)[C@H](C)NC(=O)OC(C)(C)C)ccc4C)c3)cc(=O)c2c(OC)c1OC | 62.4%
30 | N/C(=N\OC(=O)CSc1nc2ccccc2s1)c1ccc2ccccc2c1 | 101%
31 | CCOC(=O)Nc1ccc(-c2nc(-c3cccc(O)c3)c(-c3ccnc(Br)c3)[nH]2)cc1 | 22.9%
32 | CCCCCCNC(=O)Oc1ccc(/C(=C(/C)c2ccc(OC)cc2)c2ccc(OCCN3CCCC3)cc2)cc1 | 62.4%
33 | C=C(C)[C@@H]1CC[C@]2(C(=O)NCCCN(CCC#N)CCC#N)CC[C@]3(C)[C@H](CC[C@@H]4[C@@]5(C)CCC(=O)C(C)(C)[C@@H]5CC[C@]43C)[C@@H]12 | 103%
34 | CCCCCCCCNC(=O)c1ccc(Cn2c(CCCC)nc3c(N)nc4ccccc4c32)cc1 | -1.62% (active)
35 | CC(C)C[C@H]1C(=O)O[C@H](C(C)C)C(=O)N(C)[C@@H](C(C)C)C(=O)O[C@H](C(C)C)C(=O)N(C)[C@@H](C(C)C)C(=O)O[C@H](C(C)C)C(=O)N1C | 11.3%
36 | CCN(CC)CCN1C(=O)c2c(c3c4cc(Br)ccc4[nH]c3c3ccc4ccccc4c23)C1=O | 1.96% (active)
37 | Nc1n[nH]c2cccc(C#Cc3cccc(NC(=O)c4cccc(OC(F)(F)F)c4)c3)c12 | 76.2%
38 | O=C1c2c(c3c4cc(O)ccc4oc3c3[nH]c4ccccc4c23)C(=O)N1O | 1.62% (active)
39 | CS(=O)(=O)c1nccc(-c2c(-c3ccc(F)c(OCCc4ccc(F)cc4)c3)nc3sccn23)n1 | 56.4%
40 | CCOC(=O)C1=C(C)Nc2nnc(Nc3ccccc3)n2C1c1ccccc1 (stereo not given) | 69.5%
